Most compounds without a hit are left out; they make up all but 0.86% or so of the library.
BLM inh-1 = blocks DNA unwinding by human BLM helicase. recombinant BLM DNA unwinding, fluorescence dequenching. Potency, µM (titrated, usually from 56.1 µM), without a hit: at the top dose activity change, negative = inhibition, actives largely listed as inhibitors. 350,000 tested, 0.2% active. AID 2528;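 also: plate controls were vehicle for no effect and no enzyme for full effect; nearly all actives have a fitted effect of over 35% in size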
APE1 inh-1 = blocks human APE1 abasic DNA cleavage; P27695; 350,000 tested, 0.35% active; Potency, µM (titrated, usually from 65.8 µM), for the others: at the top dose activity change, negative = inhibition, usual class: inhibitors; recombinant APE1, TAMRA/BHQ-2 abasic DNA cleavage fluorescence;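 also: plate controls were vehicle for no effect and reference inhibitor for full effect; nearly all actives have a fitted effect of over 55% in size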
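Incision of a quenched TAMRA/BHQ-2 THF abasic-site duplex (50 nM) by 0.75 nM APE1, after 15 min compound preincubation, measured as fluorescence increase over three 60 s reads. Values normalized to buffer, DMSO and NSC13755 control wells.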
FEN1 inhibitor = human FEN1 inhibition; P39748; Recombinant FEN1 flap cleavage, fluorescence, 15 min; Potency, µM (highest dose often 114 µM), without a hit: top-dose activity change, negative = inhibition, actives largely listed as inhibitors; 390,000 tested, 0.35% active; AID 588795; also: nearly all actives have a fitted effect of over 65% in size
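FEN1 at 10 nM preincubated with compounds 15 min at room temperature, then flap DNA substrate added at 50 nM final. Signal read at 0 and 15 min; concentration-response fitted with four-parameter Hill equation.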
GLS inhibitor = glutaminase GLS (human) inhibition; O94925; GLS enzymatic activity, qHTS titration; Potency, µM (series often up to 45.5 µM), inactives show top-dose activity change, negative = inhibition, usual class: inhibitors; 410,000 tested, 0.21% active
Target sequence (O94925 whole entry, looked up): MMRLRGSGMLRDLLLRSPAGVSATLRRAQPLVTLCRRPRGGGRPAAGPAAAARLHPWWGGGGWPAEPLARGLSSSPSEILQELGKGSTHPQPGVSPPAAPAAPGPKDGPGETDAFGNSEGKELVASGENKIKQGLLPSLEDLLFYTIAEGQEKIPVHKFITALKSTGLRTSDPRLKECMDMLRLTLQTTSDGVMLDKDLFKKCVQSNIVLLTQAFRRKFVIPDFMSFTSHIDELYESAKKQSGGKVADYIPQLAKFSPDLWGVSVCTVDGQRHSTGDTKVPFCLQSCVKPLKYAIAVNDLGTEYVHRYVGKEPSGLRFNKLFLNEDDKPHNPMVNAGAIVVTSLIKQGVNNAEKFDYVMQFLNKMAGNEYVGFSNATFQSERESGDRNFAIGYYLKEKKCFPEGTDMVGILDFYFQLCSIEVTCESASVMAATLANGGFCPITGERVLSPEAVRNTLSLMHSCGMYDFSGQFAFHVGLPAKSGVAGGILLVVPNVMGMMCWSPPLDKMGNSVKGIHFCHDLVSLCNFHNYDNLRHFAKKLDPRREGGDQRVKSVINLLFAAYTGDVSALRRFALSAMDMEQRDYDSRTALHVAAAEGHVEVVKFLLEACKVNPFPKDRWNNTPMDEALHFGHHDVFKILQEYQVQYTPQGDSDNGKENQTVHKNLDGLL
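hKGA in 45 mM KH2PO4 (pH 8.2), 0.02% Tween-20 with compound, then 1mM L-Glutamine (stock as added) plus glutamate oxidase/HRP/Amplex red coupling mix. Fluorescence read initially and after 30 min at RT; signal change reflects glutamate formation.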
PGK inhibitor = blocks T. brucei phosphoglycerate kinase | PGK/GAPDH coupled, Kinase-Glo luminescence, 60 min | 380,000 tested, 0.043% active | Potency, µM (titrated, usually from 57.5 µM), inactives show top-dose activity change, negative = inhibition, hits mostly inhibitors | P07378; also: nearly all actives have a fitted effect of over 60% in size
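Recombinant glycosomal PGK reaction used 1,3-bisphosphoglycerate generated in-well by GAPDH (100nM final) in 100mM TEA pH 7.6, 5mM MgCl2, 0.01% Tween-20. After 60 minutes at room temperature, ATP was read by Kinase-Glo Plus luminescence end-point.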
RECQ1 inh-1 = RECQ1 (human) helicase inhibition; RECQ1 DNA unwinding, red fluorescence kinetic read; AID 2549; Potency, µM (series often up to 57.3 µM), without a hit: at the highest dose activity, negative = inhibition, usual class: inhibitors; P46063; 240,000 tested, 0.54% active;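 also: plate controls were vehicle for no effect and no enzyme for full effect; nearly all actives have a fitted effect of over 30% in size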
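RECQ1T1 50 nM; forked duplex (20 bp + 30-nt ss tails) 200 nM, ATP 2 mM final; pH 8.0, 2 mM MgCl2, 2.5 ug/ml poly(dI-dC); 15 min compound preincubation; discontinuous kinetic read over 2 h at RT.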
APE1 dye cs = counter-screen for APE1 inhibitors: DNA dye displacement; shares compounds with APE1 inh-1; 480 tested, 7% active; Potency, µM (series often up to 28.5 µM), inactives show top-dose activity change, negative = inhibition, actives largely listed as inhibitors; DNA fluorescent dye displacement counterscreen, fluorescence; AID 2564;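 also: loss of thiazole orange fluorescence as the dye is displaced from duplex DNA; 0% = ThO with dsDNA and no compound and -100% = ThO without dsDNA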
Endo IV inh = blocks E. coli endonuclease IV DNA cleavage. AID 2565. E. coli Endo IV, fluorogenic AP-site DNA cleavage. Potency, µM (titrated, usually from 27.1 µM), inactives show at the highest dose activity change, negative = inhibition, usual class: inhibitors. 560 tested, 4% active. shares compounds with APE1 inh-1;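 also: plate controls were uninhibited enzyme wells for no effect and no enzyme buffer wells for full effect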
APE1 inh-2 = confirmation of inhibitors of human APE1 endonuclease. shares compounds with APE1 inh-1. purified APE1, fluorogenic abasic-site DNA cleavage. Potency, µM (series often up to 57.1 µM), for the others: at the top dose activity change, negative = inhibition, usual class: inhibitors. 750 tested, 44% active; also: nearly all actives have a fitted effect of over 30% in size
APE1 FP inh = APE1 (human) DNA binding inhibition, fluorescence polarization | shares compounds with APE1 inh-1 | APE1 binding to TAMRA-labelled double-stranded DNA, fluorescence polarization displacement | Potency, µM (highest dose often 28.5 µM), inactives show top-dose activity, negative = inhibition, most hits filed as inhibitors | 480 tested, 7% active | AID 2573
BLM inh-2 = BLM (human) helicase inhibition, confirmation. shares compounds with BLM inh-1. BLM DNA unwinding, fluorescence quenching, biochemical. Potency, µM, without a hit: max response, negative = inhibition, hits mostly inhibitors. 220 tested, 40% active. AID 2585;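 also: strand separation dequenches TAMRA so unwinding raises red fluorescence; series mostly up to about 69 µM; nearly all actives have a fitted effect of over 45% in size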
RECQ1 conf = confirmation of human RECQ1 helicase inhibitors; shares compounds with RECQ1 inh-1; RECQ1 helicase DNA unwinding, fluorescence; Potency, µM (doses to about 229 µM), for inactives: at the top dose activity change, negative = inhibition, actives largely listed as inhibitors; 610 tested, 28% active; AID 2708; also: nearly all actives have a fitted effect of over 45% in size
RECQ1 ADP FP = displaces ADP in a fluorescence polarization counter-screen for RECQ1 hits. ADP fluorescence polarization displacement counterscreen. 530 tested, 27% active. Potency, µM (highest dose often 228 µM), for the others: at the top dose activity change, negative = inhibition, usual class: inhibitors. shares compounds with RECQ1 inh-1; also: nearly all actives have a fitted effect of over 45% in size
RECQ1 inh-2 = confirmation of human RECQ1 helicase inhibitors; shares compounds with RECQ1 inh-1; recombinant RECQ1 DNA unwinding, red fluorescence; Potency, µM (doses to about 119 µM), for inactives: at the top dose activity, negative = inhibition, most hits filed as inhibitors; 1,100 tested, 15% active; AID 504841; also: nearly all actives have a fitted effect of over 50% in size
Numbers without * were called inactive; i = inactive; ? = inconclusive; · = no result shown; [ ] = remark or other dose. Calls follow the shape of the dose curve; as a rule, active = well fitted curve in the direction sought with a large enough effect; inconclusive = small, poorly fitted or top-dose-only effect, or another doubt; inactive = no such curve, though single readings can be large; an effect the other way counts as inactive or inconclusive. Unless noted, % is scaled to controls: 0 for no effect and ±100 for the full control effect; potency is read from the fitted curve at half-maximal effect.

SMILES | BLM inh-1 | APE1 inh-1 | FEN1 inhibitor | GLS inhibitor | PGK inhibitor | RECQ1 inh-1 | Endo IV inh | APE1 inh-2 | RECQ1 conf | RECQ1 ADP FP | RECQ1 inh-2 | others
COc1cccc2c(N/N=C/c3ccccc3)cc(C)nc12 | -8% | 11% | -20% | 17% | -10% | · | · | · | · | · | ·
CCOC(=O)C1CCc2sc(N)c(C#N)c21 (stereo unspecified) | -6% | ? | 6% | 50% | -2% | 25µM* | 0% | -8%[24.4 µM] | 11%[114 µM] | -1%[91.9 µM] | · | APE1 dye cs=-4%;APE1 FP inh=?
C[N+](C)(C)CCOP(=O)(O)OP(=O)([O-])OCC1OC(n2ccc(N)nc2=O)[C@H](O)[C@@H]1O (stereo partly specified) | · | · | · | -1% | · | · | · | · | · | · | ·
O=C(O)c1cccc(NC(=S)NC(NC(=O)c2cccc([N+](=O)[O-])c2)C(Cl)(Cl)Cl)c1 (stereo unspecified) | -10% | ? | -9% | 8% | -29% | 0% | · | ? | · | · | ·
CCOC(=O)C1=C(C)NC(=O)NC1c1ccco1 (stereo unspecified) | -12% | ? | -14% | 0% | -8% | -18% | 7% | ? | · | · | · | APE1 dye cs=0%;APE1 FP inh=-11%
CC(C)CC(=O)Nc1ccc(C(=O)Cn2nc(C(=O)O)c3ccccc3c2=O)cc1 | -4% | 5% | -12% | 5% | 7% | 1% | · | · | 5% | 20% | ·
COc1ccc(CCn2c(O)cc3nn(-c4nc5ccccc5s4)c(=O)c-3c2C)cc1 | -27% | 32µM* | ? | 0% | i | 25µM* | 9% | 16µM* | 20%[114 µM] | -3%[91.9 µM] | -15% | APE1 dye cs=?;APE1 FP inh=4%
O=C(NC1CC1)c1cc(-c2ccco2)nc2ccccc12 | 14µM* | 11µM* | ? | ? | ? | 20µM* | ? | 25µM* | 20µM* | 56µM* | · | APE1 dye cs=?;APE1 FP inh=224%;BLM inh-2=20µM*
